Hits are enriched below; roughly 3.4% of the tested compounds scored in any of these assays.
FBW7 act: FBW7 E3 ligase activators, primary screen, biochemical, AlphaScreen, human. AlphaScreen FBW7–phospho-cyclin E peptide binding, activator screen. normalized activity (activation), % at 26.1 µM. 650,000 compounds, 0.13% hits; in the data active = normalized activity above about 1.9%;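 note: purified mutant Fbw7 with reduced substrate affinity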
TEAD-YAP inh: TEAD-YAP interaction inhibition, primary screen, TEAD-YAP interaction inhibitor project, luminescence, HEK-TIYL cells; TEAD-Gal4/YAP UAS-luciferase luminescence; inhibition, % at 9.12 µM; 640,000 compounds, 1.4% hits; AID 1259422, 2018; in the data active = inhibition above about 32%;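 note: 0% = median of test compound wells and 100% = reference inhibitor wells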
GPR151 ag: activators of human GPR151, primary screen, cell-based, PathHunter beta-arrestin, luminescence. G-protein coupled receptor 151 (Homo sapiens), Q8TDV0. PathHunter beta-arrestin GPR151 cells. activation, % at 11.2 µM. 650,000 compounds, 1% hits. AID 1508602, 2020; in the data active = activation above about 4.9%;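 note: 0% = median of compound wells and 100% = cells with positive control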
MITF primary: MITF inhibitors, primary screen, biochemical, AlphaScreen, human; inhibition, % at 2.6 µM; 650,000 compounds, 0.91% hits; AlphaScreen MITF homodimerization, bead proximity signal; Microphthalmia-associated transcription factor (Homo sapiens), O75030; AID 1259374, 2018; in the data active = inhibition above about 50%;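 note: 0% = vehicle wells with protein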
Target sequence (O75030 whole entry, looked up): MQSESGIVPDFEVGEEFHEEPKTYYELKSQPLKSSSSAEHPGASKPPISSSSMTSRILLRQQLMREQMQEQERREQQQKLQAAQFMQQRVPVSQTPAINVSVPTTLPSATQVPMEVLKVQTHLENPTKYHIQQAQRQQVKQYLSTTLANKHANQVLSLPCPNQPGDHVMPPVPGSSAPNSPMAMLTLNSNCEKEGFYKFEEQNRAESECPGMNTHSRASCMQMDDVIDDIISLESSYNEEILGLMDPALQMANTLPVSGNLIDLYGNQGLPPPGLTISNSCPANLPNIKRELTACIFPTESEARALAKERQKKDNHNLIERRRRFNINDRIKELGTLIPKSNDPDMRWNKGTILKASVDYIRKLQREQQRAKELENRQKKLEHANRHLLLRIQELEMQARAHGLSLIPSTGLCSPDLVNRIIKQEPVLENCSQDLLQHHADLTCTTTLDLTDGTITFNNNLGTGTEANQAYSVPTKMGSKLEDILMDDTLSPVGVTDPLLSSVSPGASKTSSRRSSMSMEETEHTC
* = called active by the depositor.

SMILES	FBW7 act	TEAD-YAP inh	GPR151 ag	MITF primary
Cc1ccc(NC(=O)N2CCCCC2C)cc1 (stereo unspecified)	0	-17	0	13
CC1=NN(c2ccc([N+](=O)[O-])cc2)C(=O)/C1=C\c1ccc(C)o1	0	2	3	81*
CC(=O)Nc1ccccc1NS(=O)(=O)c1ccc2ccccc2c1	1	53*	1	9
Cc1ccc(CNC(=O)CN(Cc2ccccc2)S(=O)(=O)c2ccccc2)cc1	0	5	-1	12
CC(=O)c1cccc(OCc2ccc(Cl)cc2)c1	1	-63	-3	-2
O=c1c(Nc2ccccc2)c(-c2ccc(Cl)cc2)c1=O	0	47*	-1	9
CCOC(=O)c1c(-c2ccccc2)oc2ccc(NS(=O)(=O)c3ccc(OC)cc3)cc12	0	57*	4	-4
COCCNC(=O)C(=O)NC(C)c1ccccc1 (stereo unspecified)	0	-10	2	-1
CC(C)(C)c1ccc(C(=O)N/N=C/c2ccc(O)cc2O)cc1	0	9	1	-51
Cc1nc(NCc2cccc3ccccc23)sc1-c1ccn(C)n1	0	-8	4	-2
CC(C)N(CCNc1nc(-c2cccc(N)c2)nc2c1ncn2-c1ccsc1)C(C)C	0	59*	0	-6
Cc1ccccc1N1C(=O)C2C(C1=O)C1C=CC2C12CC2 (stereo unspecified)	0	1	1	4
Cc1c(C(=O)N/N=C/c2ccc(O)cc2O)nnn1-c1nonc1N	-1	75*	2	33
CNC(=O)c1ccccc1Nc1cc(NC(=O)Cc2ccc(OC)cc2)ncc1C#N	0	40*	0	-10
Cc1nc(NCc2ccco2)nc(N2CCOCC2)c1[N+](=O)[O-]	0	-9	0	5
CCn1nc(-c2ccc(Cl)c(Cl)c2)nc2c(=O)n(C)c(=O)nc1-2	0	-40	-9	3
O=C(c1ccc(N2CCCCCC2)c([N+](=O)[O-])c1)N1CCOCC1	0	-2	-1	7
CCOc1ccc(NC(=O)c2oc3ccccc3c2NC(=O)c2ccco2)cc1	2.6*	5	0	1
O=C(CN1C(=O)/C(=C/c2ccccc2)SC1=S)Nc1ccc(O)cc1	0	0	-1	-1
Cc1ccc(S(=O)(=O)Nc2nc(O)c(C3=c4cc([N+](=O)[O-])ccc4=NC3=O)s2)cc1	0	-2	2	11
O=C(NC(=S)Nc1ccccc1C(=O)O)c1cncc(Br)c1	0	6	-1	17
COc1ccccc1-c1cc(C(=O)N/N=C/c2cccc(OC)c2O)[nH]n1	0	40*	0	33
NC(=O)c1ccc(-c2nc(Nc3ccccc3)c3ncn(-c4ccsc4)c3n2)cc1	0	50*	0	16
COc1ccc(-c2nsc3c(N4CCCC4)ncnc23)cc1	0	65*	1	-16
COc1ccc(-n2nc([N+](=O)[O-])c(=Nc3cc(C)cc(C)c3)n2O)cc1	-1	-13	1	11
SMILES	FBW7 act	TEAD-YAP inh	GPR151 ag	MITF primary
COc1ccc(/C=C/C(=O)Nc2ccccc2F)cc1	0	80*	-11	10
COc1ccc(C2NC(=O)NC(C)=C2C(=O)Nc2ccc(Br)cc2)cc1 (stereo unspecified)	1	47*	-1	5
CCc1c(C)nc2ncnn2c1NCCc1ccc(OC)cc1	0	66*	0	-1
COc1ccc(OC)c(NC2=C(Cl)C(=O)c3ccccc3C2=O)c1	0	27	2	62*
COc1cc([N+](=O)[O-])ccc1N/C=C/C(=O)c1ccco1	0	71*	0	15
CCOC(=O)CSC1=C(C#N)C(c2ccc(C)o2)CC(=O)N1 (stereo unspecified)	0	60*	1	6
c1ccc(-c2ccccc2OCCOCCN2CCCC2)cc1	0	-1	0	21
O=C(/C=C/c1cccs1)NC(=S)NNC(=O)c1ccccc1O	-1	81*	4	40
O=C(Nc1cc(=O)[nH]c(=O)[nH]1)c1cc(Cl)ccc1Cl	0	52*	1	7
CN1CCN(CCOCCOc2ccc(Br)cc2Cl)CC1	0	15	1	49
CCCCNCCCOc1ccc(OC)cc1	0	-5	0	-4
CCC(=O)Nc1ccc(C2=NNC(=Nc3ccc(C)cc3)SC2)cc1	0	-7	0	16
Cn1c(Nc2nc(Nc3ccc(N4CCOCC4)cc3)c3ncn(-c4ccccc4)c3n2)nc2ccccc21	0	33*	-2	2
O=C(NNc1ncnc2c1cnn2-c1ccc(Cl)cc1)c1cccs1	0	57*	1	-16
O=C1CCCN1CCCNc1ccnc(NCCCN2CCCC2=O)n1	0	-6	2	7
C#CCN1C(=O)S/C(=C/c2ccc(O)c(Br)c2)C1=O	0	-3	-1	4
CC(=O)OC1c2cc(C)ccc2NC(c2ccc(F)cc2)C1(C)C (stereo unspecified)	0	34*	0	9
O=C(CN1CCOCC1)Nc1ccccc1NC(=O)c1cccc2nccnc12	0	1	1	-5
O=C1CN(Cc2cccs2)C(=S)N1c1ccccc1Cl	0	-10	0	1
O=C(CCC(=O)Nc1ccc(F)cc1)N/N=C/c1ccc2c(c1)OCO2	0	0	1	-5
COc1cccc(C(=O)NNC(=O)COc2ccc(C)cc2Br)c1	0	-8	0	9
FC(F)Sc1ccc(Nc2n[nH]c(=S)s2)cc1	0	-43	2	3
O=C(NCC(c1cccs1)N1CCOCC1)c1ccc(Cl)s1 (stereo unspecified)	0	57*	0	-8
CCn1c(C2COc3ccccc3O2)nc2cc(-c3ccncc3)ccc21 (stereo unspecified)	0	-9	0	-1
COc1cc(-c2nc3sc(C)c(C)c3c(=O)o2)cc(OC)c1OC	2.3*	-4	0	-3
COc1ccc(N(CC(=O)NC2CC3CCC2C3)S(C)(=O)=O)cc1Cl (stereo unspecified)	0	-4	-2	-2
